Targets with a hit are over-represented here; the source holds about 7,900 in all. About 0.6% of all pairs of compound and target were hits.
How the values were obtained:
Assay in all cases: log2 fold change, soluble protein after heating vs DMSO (PISA); higher = thermal stabilisation; K562 cells, 10 uM, 30 min; active = over 0.2 and 3.5 SD of the protein, either way, in both replicates (recomputed)
[1] = compound: CC1=C(C=C(C=C1)NC(=O)C2=CC(=CC=C2)C(C)(C)C#N)NC3=CC4=C(C=C3)N=CN(C4=O)C
Outline: (§1)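 K562 cells at 2×10^6 cells/mL were treated for 30 min with 10 μM compound, and aliquots were heated for 3 min over 48°C-58°C before pooling. Extraction used PBS with 0.5% NP-40 at 4°C, and soluble protein was the supernatant after 21,000xg for 90 min, measured by TMTpro 16plex LC-MS/MS with channel sums equalised. Thermal stability values, relative to control samples and from duplicates, are log2 fold changes.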

[2] = compound: CC1=C(C=C(C=C1)NC(=O)C2=CC(=CC=C2)N(C)C)NC(=O)C3=CC=C(C=C3)O
Outline: as §1

[3] = compound: CC1=CC=C(C=C1)SC2=C3C=C(SC3=CN=C2)C(=O)N
Outline: as §1

[4] = compound: CC1=NC(=CC=C1)C2=C(N=C(N2)C(C)(C)C)C3=CC4=NC=CN=C4C=C3
Outline: as §1

[5] = compound: CCCCN(Cc1ccc(C(=O)NO)cc1)C(=O)Nc1ccccc1 [Nexturastat A]
Outline: as §1

[6] = compound: CCCS(=O)(=O)Nc1ccc(F)c(C(=O)c2c[nH]c3ncc(-c4ccc(Cl)cc4)cc23)c1F [vemurafenib]
Outline: as §1

[7] = compound: CCCS(=O)(=O)Nc1ccc(F)c(C(=O)c2c[nH]c3ncc(Cl)cc23)c1F
Outline: as §1

[8] = compound: CCCc1cc(C)[nH]c(=O)c1CNC(=O)c1cc(-c2ccnc(N3CCN(C)CC3)c2)cc2c1cnn2C(C)C
Outline: as §1

[9] = compound: CCN(CC)Cc1ccc2cc(COC(=O)Nc3ccc(C(=O)NO)cc3)ccc2c1 [givinostat]
Outline: as §1

[10] = compound: CCN(CCCOc1ccc2c(Nc3cc(CC(=O)Nc4cccc(F)c4)[nH]n3)ncnc2c1)CCOP(=O)(O)O [barasertib]
Outline: as §1

[11] = compound: CC[C@@H]1C(=O)N(C)c2cnc(Nc3ccc(C(=O)NC4CCN(C)CC4)cc3OC)nc2N1C1CCCC1
Outline: as §1

[12] = compound: CC[C@@H]1C(=O)N(C)c2cnc(Nc3ccc(C(=O)N[C@H]4CC[C@H](N5CCN(CC6CC6)CC5)CC4)cc3OC)nc2N1C(C)C [volasertib]
Outline: as §1

[13] = compound: CC[C@H](C)N1C=C(C2=C(C=C(C=C21)C3=CN=C(C=C3)N4CCNCC4)C(=O)NCC5=C(C=C(NC5=O)C)C)C
Outline: as §1

[14] = compound: CC[C@H](C)[C@@H](C(=O)N[C@@H]([C@@H](C)O)C(=O)N[C@@H](CC(C)C)C(=O)[C@]1(CO1)C)NC(=O)[C@H]([C@@H](C)CC)N(C)C(=O)C [epoxomicin]
Outline: as §1

[15] = compound: CCn1c(C(=O)N(C2CC2)C2CC2)cc2c3c(ncn3C)c(Nc3cc(C)n(C)n3)nc21
Outline: as §1

[16] = compound: CCn1cc(-c2ccnc3[nH]c(-c4cccc(CN(C)C)c4)cc23)c(-c2ccc(NC(=O)N(C)C)cc2)n1
Outline: as §1

[17] = compound: CN(C)CC(=O)Nc1ccc2[nH]c(=O)c3ccccc3c2c1
Outline: as §1

[18] = compound: CN(CCOC1=CC=C(C=C1)C[C@H]2C(=O)NC(=O)S2)C3=CC=CC=N3 (racemic) [rosiglitazone]
Outline: as §1

[19] = compound: CN1C2=C(C3=C1C(=O)N(N=C3)CC4=CC(=CC=C4)N)SC(=C2)S(=O)C
Outline: as §1

[20] = compound: CN1CCC(CNc2ccc3ncc(-c4cccc(OC(F)(F)F)c4)n3n2)CC1
Outline: as §1

Measured: log2 fold change

NPC1 (UniProt O15118)
inactive: [1] -0.018 | [2] 0.01 | [3] 0.006 | [4] 0.066 | [5] -0.041 | [6] 0.007 | [7] -0.019 | [8] -0.028 | [9] -0.051 | [10] 0.02 | [11] -0.016 | [12] -0.072 | [13] -0.031 | [14] -0.02 | [15] 0.009 | [16] 0.005 | [17] -0.029 | [18] -0.018 | [19] 0.004 | [20] 0.012

OGFR (UniProt Q9NZT2)
UniProt Q9NZT2, sequence (Q9NZT2 whole entry, looked up): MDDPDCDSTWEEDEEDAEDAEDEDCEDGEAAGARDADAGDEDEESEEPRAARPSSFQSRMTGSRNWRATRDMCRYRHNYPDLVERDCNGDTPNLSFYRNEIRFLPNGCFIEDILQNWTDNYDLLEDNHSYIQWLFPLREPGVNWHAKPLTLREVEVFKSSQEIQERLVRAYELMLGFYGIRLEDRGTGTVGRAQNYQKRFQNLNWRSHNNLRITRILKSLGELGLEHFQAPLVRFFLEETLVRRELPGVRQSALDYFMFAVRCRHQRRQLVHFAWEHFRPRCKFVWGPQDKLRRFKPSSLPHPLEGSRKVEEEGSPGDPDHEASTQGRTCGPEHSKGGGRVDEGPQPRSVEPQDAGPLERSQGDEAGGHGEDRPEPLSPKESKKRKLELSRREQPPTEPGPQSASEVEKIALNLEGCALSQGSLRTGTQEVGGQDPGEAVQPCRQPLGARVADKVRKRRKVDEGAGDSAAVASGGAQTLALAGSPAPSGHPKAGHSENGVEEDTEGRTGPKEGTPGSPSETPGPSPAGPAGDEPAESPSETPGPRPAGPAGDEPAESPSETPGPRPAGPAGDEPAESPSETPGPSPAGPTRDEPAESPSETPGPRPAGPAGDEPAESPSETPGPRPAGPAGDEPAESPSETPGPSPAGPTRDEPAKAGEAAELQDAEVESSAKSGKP
inactive: [1] -0.023 | [2] 0.018 | [3] -0.022 | [4] 0.035 | [5] 0.057 | [6] 0.075 | [7] 0.002 | [8] 0.01 | [9] -0.02 | [10] 0.125 | [11] 0.026 | [12] -0.103 | [13] 0.167 | [14] -0.076 | [15] 0.018 | [16] -0.041 | [17] 0.142 | [18] 0.007 | [19] -0.027 | [20] -0.134

OXSR1 (UniProt O95747)
UniProt O95747, sequence (O95747 whole entry, looked up): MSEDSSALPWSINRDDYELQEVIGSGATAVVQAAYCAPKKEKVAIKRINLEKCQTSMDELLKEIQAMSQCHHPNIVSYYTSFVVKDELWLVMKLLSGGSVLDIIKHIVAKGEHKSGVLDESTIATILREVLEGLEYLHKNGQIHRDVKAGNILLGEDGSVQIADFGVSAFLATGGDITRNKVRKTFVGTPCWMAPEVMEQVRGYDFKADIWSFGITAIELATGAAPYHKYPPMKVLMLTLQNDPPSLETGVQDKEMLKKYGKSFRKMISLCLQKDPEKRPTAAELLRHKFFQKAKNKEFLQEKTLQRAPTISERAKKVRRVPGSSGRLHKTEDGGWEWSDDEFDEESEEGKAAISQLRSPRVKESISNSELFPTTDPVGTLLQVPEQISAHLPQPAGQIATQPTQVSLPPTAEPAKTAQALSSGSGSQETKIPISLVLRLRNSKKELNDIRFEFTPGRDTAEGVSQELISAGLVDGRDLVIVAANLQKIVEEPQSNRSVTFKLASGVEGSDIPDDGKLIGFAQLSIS
inactive: [1] 0.019 | [2] -0.11 | [3] 0.014 | [4] 0.004 | [5] -0.021 | [6] 0.037 | [7] 0.038 | [8] 0.007 | [9] 0.055 | [10] 0.035 | [11] -0.122 | [13] 0.049 | [14] 0.03 | [15] -0.018 | [16] -0.077 | [17] 0.043 | [18] 0.053 | [19] 0.008
active: [12] -0.274 | [20] -0.24

NOL7 (UniProt Q9UMY1)
UniProt Q9UMY1, sequence (Q9UMY1 whole entry, looked up): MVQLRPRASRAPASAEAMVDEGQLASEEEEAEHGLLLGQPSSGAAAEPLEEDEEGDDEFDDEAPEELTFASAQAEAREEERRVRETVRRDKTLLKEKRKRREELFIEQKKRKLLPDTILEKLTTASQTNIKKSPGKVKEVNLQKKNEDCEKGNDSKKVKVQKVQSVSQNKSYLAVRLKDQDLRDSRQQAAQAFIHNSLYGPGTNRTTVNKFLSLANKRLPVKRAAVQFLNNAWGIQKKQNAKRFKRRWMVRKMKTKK
inactive: [1] -0.06 | [2] -0.055 | [3] -0.048 | [4] -0.193 | [5] 0.214 | [6] -0.14 | [7] -0.121 | [8] 0.088 | [9] 0.031 | [10] -0.092 | [11] 0.226 | [12] 0.417 | [13] -0.086 | [14] -0.338 | [15] -0.019 | [16] 0.232 | [17] -0.123 | [18] -0.154 | [19] 0.316 | [20] 0.237

MOV10 (UniProt Q9HCE1)
UniProt Q9HCE1, sequence (Q9HCE1 whole entry, looked up): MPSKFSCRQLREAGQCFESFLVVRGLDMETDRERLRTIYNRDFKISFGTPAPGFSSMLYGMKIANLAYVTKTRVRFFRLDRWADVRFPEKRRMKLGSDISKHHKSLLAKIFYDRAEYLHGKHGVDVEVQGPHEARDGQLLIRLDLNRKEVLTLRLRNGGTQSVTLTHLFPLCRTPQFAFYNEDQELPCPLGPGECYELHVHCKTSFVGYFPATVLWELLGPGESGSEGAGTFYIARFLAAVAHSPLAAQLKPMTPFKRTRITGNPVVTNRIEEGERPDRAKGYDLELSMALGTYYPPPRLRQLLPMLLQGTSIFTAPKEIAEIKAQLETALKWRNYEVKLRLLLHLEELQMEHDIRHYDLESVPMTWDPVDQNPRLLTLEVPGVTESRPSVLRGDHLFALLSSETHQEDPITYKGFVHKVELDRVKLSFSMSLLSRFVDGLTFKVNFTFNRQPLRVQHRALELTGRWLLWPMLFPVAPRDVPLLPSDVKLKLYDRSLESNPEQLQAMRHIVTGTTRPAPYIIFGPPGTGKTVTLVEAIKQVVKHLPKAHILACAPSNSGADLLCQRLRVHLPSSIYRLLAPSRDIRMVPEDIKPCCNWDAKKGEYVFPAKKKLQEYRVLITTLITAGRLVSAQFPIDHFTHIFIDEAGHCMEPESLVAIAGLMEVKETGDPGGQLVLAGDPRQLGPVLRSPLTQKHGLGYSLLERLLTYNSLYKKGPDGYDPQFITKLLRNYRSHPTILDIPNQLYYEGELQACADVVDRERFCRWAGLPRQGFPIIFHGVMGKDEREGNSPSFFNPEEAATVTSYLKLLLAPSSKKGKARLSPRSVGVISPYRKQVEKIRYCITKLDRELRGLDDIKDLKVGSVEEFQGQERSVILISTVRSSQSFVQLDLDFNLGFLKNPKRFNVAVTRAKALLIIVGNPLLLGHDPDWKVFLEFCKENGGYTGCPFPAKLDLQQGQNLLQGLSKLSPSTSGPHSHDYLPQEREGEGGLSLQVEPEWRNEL
inactive: [1] 0.044 | [2] 0.017 | [3] -0.055 | [4] -0.067 | [5] 0.221 | [6] -0.027 | [7] -0.048 | [8] 0.054 | [9] -0.006 | [10] -0.05 | [11] 0.199 | [12] 0.195 | [13] -0.029 | [14] -0.156 | [15] 0.029 | [16] 0.158 | [17] -0.061 | [18] -0.044 | [19] 0.185 | [20] 0.331

MT-ATP6 (UniProt P00846)
UniProt P00846, sequence (P00846 whole entry, looked up): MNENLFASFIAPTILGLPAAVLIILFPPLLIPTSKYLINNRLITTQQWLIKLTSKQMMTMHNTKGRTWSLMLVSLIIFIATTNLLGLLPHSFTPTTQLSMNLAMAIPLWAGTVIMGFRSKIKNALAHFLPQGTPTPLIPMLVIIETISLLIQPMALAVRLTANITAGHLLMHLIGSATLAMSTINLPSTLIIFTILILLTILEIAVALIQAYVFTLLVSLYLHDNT
inactive: [1] -0.009 | [2] 0.041 | [3] 0.008 | [4] 0.026 | [5] -0.133 | [6] -0.159 | [7] -0.043 | [8] -0.014 | [9] -0.074 | [10] 0.567 | [11] 0.043 | [12] -0.091 | [13] -0.057 | [14] 0.105 | [15] -0.053 | [16] -0.152 | [17] -0.095 | [18] 0.502 | [19] -0.239 | [20] -0.16

NR2C2 isoform 2 (UniProt P49116)
active: [5] -0.23
inactive: [1] -0.017 | [2] 0.029 | [3] 0.114 | [4] -0.034 | [6] -0.023 | [7] 0.03 | [8] 0.04 | [9] -0.073 | [10] 0.028 | [11] 0.051 | [12] -0.102 | [13] 0.055 | [14] 0.036 | [15] -0.015 | [16] 0.049 | [17] -0.069 | [18] 0.022 | [19] 0.036 | [20] 0.046

NEDD4L (UniProt Q96PU5)
UniProt Q96PU5, sequence (Q96PU5 whole entry, looked up): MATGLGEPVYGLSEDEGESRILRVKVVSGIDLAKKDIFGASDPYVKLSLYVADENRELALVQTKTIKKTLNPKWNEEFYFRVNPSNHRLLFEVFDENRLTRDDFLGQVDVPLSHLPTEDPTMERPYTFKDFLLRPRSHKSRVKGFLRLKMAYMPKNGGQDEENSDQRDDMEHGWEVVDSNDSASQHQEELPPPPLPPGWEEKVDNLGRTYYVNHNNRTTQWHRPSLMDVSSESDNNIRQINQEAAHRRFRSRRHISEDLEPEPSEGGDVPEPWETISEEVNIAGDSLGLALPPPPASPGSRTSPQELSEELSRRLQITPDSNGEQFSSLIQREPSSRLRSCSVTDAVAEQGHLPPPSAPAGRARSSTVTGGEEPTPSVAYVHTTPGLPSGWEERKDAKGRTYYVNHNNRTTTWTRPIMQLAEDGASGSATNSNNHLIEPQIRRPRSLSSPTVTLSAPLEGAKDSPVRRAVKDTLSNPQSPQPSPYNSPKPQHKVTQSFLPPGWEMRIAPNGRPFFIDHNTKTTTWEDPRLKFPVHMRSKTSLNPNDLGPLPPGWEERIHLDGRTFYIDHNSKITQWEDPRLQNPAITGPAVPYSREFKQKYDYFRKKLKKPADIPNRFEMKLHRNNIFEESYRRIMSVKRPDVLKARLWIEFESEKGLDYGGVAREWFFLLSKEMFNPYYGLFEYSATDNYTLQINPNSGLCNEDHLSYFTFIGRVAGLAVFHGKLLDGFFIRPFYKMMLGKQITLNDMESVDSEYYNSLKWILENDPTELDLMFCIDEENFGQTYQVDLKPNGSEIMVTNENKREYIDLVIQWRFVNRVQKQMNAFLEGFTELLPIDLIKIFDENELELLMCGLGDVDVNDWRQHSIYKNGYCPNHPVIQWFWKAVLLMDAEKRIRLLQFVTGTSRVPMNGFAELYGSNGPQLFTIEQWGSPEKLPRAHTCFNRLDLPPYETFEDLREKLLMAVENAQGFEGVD
active: [12] -0.425
inactive: [1] 0.015 | [2] -0.138 | [3] -0.046 | [4] 0.01 | [5] -0.059 | [6] 0.049 | [7] 0.019 | [8] 0.013 | [9] 0.056 | [10] -0.021 | [11] -0.02 | [13] 0.03 | [14] 0.012 | [15] -0.015 | [16] -0.09 | [17] 0.023 | [18] 0.029 | [19] 0.039 | [20] -0.099

NOP53 (UniProt Q9NZM5)
inactive: [1] -0.052 | [2] 0.005 | [3] -0.073 | [4] -0.163 | [5] 0.264 | [6] -0.154 | [7] -0.147 | [8] 0.204 | [9] 0.048 | [10] -0.105 | [11] 0.174 | [12] 0.393 | [13] -0.014 | [14] -0.009 | [15] -0.132 | [16] 0.013 | [17] -0.111 | [18] -0.053 | [19] 0.516 | [20] 0.599

NRF1 isoform 4 (UniProt Q16656)
inactive: [1] 0.002 | [2] 0.03 | [3] -0.015 | [4] 0.051 | [5] -0.316 | [6] 0.004 | [7] 0.081 | [8] -0.007 | [9] 0.042 | [10] 0.034 | [11] -0.173 | [13] 0.087 | [14] 0.268 | [15] -0.056 | [16] 0.035 | [17] 0.08 | [18] 0.1 | [19] -0.084 | [20] 0.037
active: [12] -0.501

NDUFB7 (UniProt P17568)
active: [9] -0.367
inactive: [1] 0.037 | [2] -0.006 | [3] 0.063 | [4] 0.027 | [5] 0.023 | [6] 0.018 | [7] -0.014 | [8] -0.124 | [10] -0.012 | [11] -0.053 | [12] -0.004 | [13] -0.072 | [14] -0.066 | [15] -0.129 | [16] -0.099 | [17] -0.036 | [18] 0.058 | [19] -0.058 | [20] 0.094

NACC1 (UniProt Q96RE7)
UniProt Q96RE7, sequence (Q96RE7 whole entry, looked up): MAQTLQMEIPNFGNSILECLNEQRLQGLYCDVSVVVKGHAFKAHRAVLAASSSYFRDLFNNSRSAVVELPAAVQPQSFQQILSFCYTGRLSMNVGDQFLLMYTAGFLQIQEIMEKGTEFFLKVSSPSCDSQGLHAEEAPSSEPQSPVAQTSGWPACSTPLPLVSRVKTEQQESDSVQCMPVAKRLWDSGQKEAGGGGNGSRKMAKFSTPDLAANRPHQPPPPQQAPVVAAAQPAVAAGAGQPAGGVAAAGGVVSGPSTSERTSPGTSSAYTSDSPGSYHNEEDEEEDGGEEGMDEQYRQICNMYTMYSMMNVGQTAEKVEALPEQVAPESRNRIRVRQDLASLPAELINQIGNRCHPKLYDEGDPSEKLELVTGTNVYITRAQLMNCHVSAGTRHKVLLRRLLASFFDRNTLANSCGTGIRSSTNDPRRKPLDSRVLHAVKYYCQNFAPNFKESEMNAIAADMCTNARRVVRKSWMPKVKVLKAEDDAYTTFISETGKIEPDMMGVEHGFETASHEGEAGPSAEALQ
inactive: [1] -0.043 | [2] -0.012 | [3] 0.048 | [4] 0.164 | [5] -0.036 | [6] 0.154 | [7] 0.064 | [8] 0.025 | [9] 0.208 | [10] 0.115 | [11] -0.32 | [13] 0.112 | [14] 0.002 | [15] -0.079 | [16] -0.022 | [17] 0.033 | [18] 0.095 | [19] 0 | [20] -0.259
active: [12] -0.616

OXSM (UniProt Q9NWU1)
inactive: [1] -0.023 | [2] -0.057 | [3] 0.023 | [4] 0.003 | [5] -0.061 | [6] 0.01 | [7] 0.045 | [8] -0.03 | [10] -0.034 | [11] -0.063 | [12] -0.017 | [13] -0.022 | [14] 0.018 | [15] -0.048 | [16] -0.003 | [17] -0.005 | [18] 0.02 | [19] -0.025 | [20] 0.058
active: [9] -0.234

PAK1 isoform 2 (UniProt Q13153)
UniProt Q13153, sequence (Q13153 whole entry, looked up): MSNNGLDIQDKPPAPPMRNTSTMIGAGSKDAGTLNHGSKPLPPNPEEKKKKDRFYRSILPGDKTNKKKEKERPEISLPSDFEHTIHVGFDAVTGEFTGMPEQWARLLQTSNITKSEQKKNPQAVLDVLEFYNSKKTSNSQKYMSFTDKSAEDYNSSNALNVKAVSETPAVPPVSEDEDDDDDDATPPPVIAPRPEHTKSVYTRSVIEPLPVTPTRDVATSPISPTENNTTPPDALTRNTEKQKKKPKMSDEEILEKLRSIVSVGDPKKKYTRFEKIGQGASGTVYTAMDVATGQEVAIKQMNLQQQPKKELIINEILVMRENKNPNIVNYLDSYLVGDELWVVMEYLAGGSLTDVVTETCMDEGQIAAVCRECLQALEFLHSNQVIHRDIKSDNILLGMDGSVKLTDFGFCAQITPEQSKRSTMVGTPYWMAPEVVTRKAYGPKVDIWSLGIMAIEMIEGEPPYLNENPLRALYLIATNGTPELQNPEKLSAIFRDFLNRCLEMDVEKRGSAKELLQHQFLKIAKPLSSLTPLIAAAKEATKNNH
inactive: [1] 0.035 | [2] -0.072 | [3] 0.114 | [4] 0.003 | [5] -0.01 | [6] 0.019 | [7] -0.036 | [8] -0.075 | [9] -0.054 | [10] -0.001 | [11] 0.032 | [12] -0.022 | [13] -0.024 | [14] 0.046 | [15] 0.043 | [16] -0.122 | [17] 0.064 | [18] 0.016 | [19] -0.062 | [20] -0.031

MXRA7 (UniProt P84157)
inactive: [1] -0.181 | [2] -0.015 | [3] 0.038 | [4] 0.011 | [5] -0.002 | [6] 0.041 | [7] -0.032 | [8] -0.078 | [9] 0.011 | [10] 0.048 | [11] 0.04 | [12] 0.08 | [13] -0.11 | [14] -0.034 | [15] 0.038 | [16] -0.042 | [17] 0.124 | [18] 0.037 | [19] -0.114 | [20] 0.113

NME1 isoform 2 (UniProt P15531)
UniProt P15531, sequence (P15531 whole entry, looked up): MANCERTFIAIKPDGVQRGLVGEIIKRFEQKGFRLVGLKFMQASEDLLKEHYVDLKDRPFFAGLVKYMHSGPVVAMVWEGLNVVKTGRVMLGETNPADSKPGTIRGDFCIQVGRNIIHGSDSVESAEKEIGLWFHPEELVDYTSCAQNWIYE
inactive: [1] -0.054 | [2] 0.047 | [3] 0.029 | [4] -0.006 | [5] -0.067 | [6] -0.003 | [7] -0.045 | [8] -0.092 | [9] -0.07 | [10] -0.108 | [11] 0.061 | [12] 0.046 | [13] 0.03 | [14] -0.01 | [15] -0.087 | [16] -0.134 | [17] -0.028 | [18] 0.024 | [19] -0.184 | [20] -0.039

From the supplement of paper PMC10849652
